MmCpn inh – M. maripaludis TRiC chaperonin inhibition | purified Mm-Cpn ATPase, ADP Transcreener TR-FRET | Potency, µM (series often up to 76.9 µM), for the others: at the highest dose activity, negative = inhibition, most hits filed as inhibitors | actives 0.031% (n = 330,000) | AID 504842; active = well fitted inhibition curve with a large enough effect; inconclusive = small, poorly fitted or top-dose-only effect; also: potency is read from the fitted curve at half-maximal effect; % is scaled to controls: 0 for no effect and ±100 for the full control effect; nearly all actives have a fitted effect of over 80% in size
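Purified archaeal Mm-CPN (25nM final) preincubated 10 min at 37degC with compound, then 10uM ATP for 30 min at 37degC; ADP measured by HTRF Transcreener TR-FRET; buffer 30 mM TRIS pH 7.4, 100mM KCl, 5mM MgCl2, 1mM DTT.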
TSG101-PTAP inh – blocks PTAP/TSG101 interaction to inhibit HIV-1 budding; Q99816; AID 493005; 340,000 tested, under 10 active; Fluorescence polarization, FITC-PTAP peptide / Tsg101 binding; Potency, µM (titrated, usually from 115 µM), without a hit: top-dose activity change, negative = inhibition, actives largely listed as inhibitors; active = well fitted inhibition curve with a large enough effect in the main read-out, with a control signal flat, not every such curve was filed as active; inconclusive = small, poorly fitted or top-dose-only effect, or effect the other way, or a change in a side signal; inactive = no such curve, though single readings can be large or run the other way; also: potency is read from the fitted curve at half-maximal effect; % of control where 0% means no effect
Target sequence (Q99816 whole entry, looked up): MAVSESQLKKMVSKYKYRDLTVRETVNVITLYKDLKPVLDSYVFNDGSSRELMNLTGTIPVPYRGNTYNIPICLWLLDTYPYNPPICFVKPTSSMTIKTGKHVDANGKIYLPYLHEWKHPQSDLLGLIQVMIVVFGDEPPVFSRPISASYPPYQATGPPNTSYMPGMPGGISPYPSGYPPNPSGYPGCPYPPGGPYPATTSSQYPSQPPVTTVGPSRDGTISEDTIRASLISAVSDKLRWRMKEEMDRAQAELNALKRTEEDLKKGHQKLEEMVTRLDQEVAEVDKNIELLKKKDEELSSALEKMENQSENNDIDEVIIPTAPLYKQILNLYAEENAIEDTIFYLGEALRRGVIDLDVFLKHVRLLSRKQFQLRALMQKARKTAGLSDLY
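FP read-out: FITC-PTAP peptide, 50 nM final, binding Tsg101 binding domain, 10 uM final; 20 min, r.t.; 10 mM HEPES pH 7.5, 0.15 M NaCl, 0.01% Tween 20, 3 mM EDTA, 0.1 mM TCEP.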
Rango dissoc inh – inhibitors of RanGTP-induced Rango-importin beta complex dissociation; O95149+P62826; Biochemical FRET Rango-importin beta, RanGTP-induced dissociation; Potency, µM (top dose mostly 46.1 µM), inactives show at the highest dose activity change, negative = inhibition; actives 0.071% (n = 340,000); also: potency is read from the fitted curve at half-maximal effect; % of control where 0% means no effect; nearly all actives have a fitted effect of over 45% in size
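Two FRET readings bracket the reaction: one 5 min after compound meets Rango–importin beta, another 45 min after RanGTP-RCC1 (0.6 uM Ran, 0.2 uM RCC1, 2 mM GTP) is added. Only the second defines inhibition.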
Rango-impB inh – inhibitors of Rango-importin beta complex formation; Q14974; Rango CFP/YFP FRET sensor + importin beta, 45 min; Potency, µM (highest dose often 92.2 µM), for inactives: at the highest dose inhibition of complex formation; actives 0.031% (n = 340,000); AID 540263;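 also: potency is read from the fitted curve at half-maximal effect; 0% = DMSO wells and 100% = buffer wells lacking importin beta; nearly all actives have a fitted effect of over 15% in size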
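FRET biosensor Rango (snurportin 1 IBB between N-terminal EYFP and C-terminal Cerulean), 50 nM in PBS/1 mM DTT/0.02% Tween-20/0.1% BSA, preincubated 5 min RT with compound; 0.125 microM importin beta added, 45 min RT, CFP/YFP FRET ratio read.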
DRD3 antagonist – blocks the human D3 dopamine receptor | actives 2.5% (n = 360,000) | P35462 | D3R cells, DiscoveRx beta-arrestin luminescence, antagonist mode; hits give low values | max response, negative = inhibition, %; in the data active = max response below about -50%; inconclusive = no clear call, values can overlap the other calls; also: % is scaled to controls: 0 for no effect and ±100 for the full control effect
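Cells expressing the human receptor were seeded at 1500 cells/well, incubated overnight at 37 degrees C in 5% CO2, then exposed to library compounds with dopamine controls for 90 minutes at 37 degrees C before luminescent detection.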
D3 ag – agonists of human D3 dopamine receptor. P35462. D3R DiscoveRx beta-arrestin cells, luminescence, 90 min. max activation, %. actives 0.58% (n = 410,000). AID 652048; in the data active = max activation above about 30%; also: 0% is about no effect
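Agonist-mode cell screen: cells plated at 1500/well and incubated overnight at 37 °C, then exposed to library compounds for 90 min at 37 °C. Detection reagent was added for 30–60 min at room temperature, and luminescence was read.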
An asterisk follows results filed as active; ? = inconclusive; . = no result shown. Sampled rows, rich in hits. Any-hit rate of the full collection: about 2.9%. Unless noted, calls follow the shape of the full dose curve.

SMILES | MmCpn inh | TSG101-PTAP inh | Rango dissoc inh | Rango-impB inh | DRD3 antagonist | D3 ag
NC(=O)CSC1=N/C(=C\c2ccco2)C(=O)N1c1ccc(OC(F)F)cc1 | -2% | 0% | -15% | ? | 3 | 6
Cc1ccc(NC(=O)C(C)OC(=O)Cn2cnc3ccccc3c2=O)cc1 (stereo unspecified) | 0% | -12% | -1% | 1% | -9 | -7
COCCCNC(=O)c1ccc(Cn2c(=O)c3ccccc3n(CC(=O)Nc3c(C)cccc3C)c2=O)cc1 | . | . | . | . | . | -10
CNC(=S)NC1CC2CCC(C1)N2Cc1ccccc1 (stereo unspecified) | 0% | -5% | -5% | 11% | -81* | -35
Cc1cc(N/N=C/c2ccc(O)cc2)c2cccc(C)c2n1 | 0% | -4% | ? | ? | -72* | -8
CC(C)(C)OC(=O)N1CCC(c2nnc(SCc3ccccc3)o2)CC1 | . | . | . | . | . | -7
Cc1nnc(SC(C)C(=O)N(C)C2CCCCC2)n1N (stereo unspecified) | 1% | -5% | 22% | ? | 8 | 0
CN(CCOC(=O)c1ccc2c(c1)OCCO2)Cc1ccccc1 | 1% | -3% | 19% | -3% | -79* | 0
S=C(NCCN(C1CCCCC1)C1CCCC1)Nc1cccc(Cl)c1 | 0% | -2% | -21% | 1% | -102* | -38
Cc1cc(NC(=O)CCNS(=O)(=O)c2cc(Br)cnc2N)ccc1Br | -2% | -1% | 12% | -2% | -51* | -4
Fc1ccc(CSc2nnc(Cc3sc(-c4ccccc4)nc3-c3ccccc3)o2)cc1 | -11% | -2% | 4% | 1% | 1 | -7
COC(=O)C1=C[C@@H](C(=O)OC)C2C3=C(C(=O)C24CCCCC4)[C@H](C)n2c(=O)n(-c4ccccc4)c(=O)n2[C@@H]3C1 (stereo partly specified) | . | -14% | -9% | 1% | 28 | 35*
CN(C(=O)COc1ccccc1C(=O)NCCOc1ccccc1)c1ccccc1 | 1% | -1% | -17% | -2% | 12 | 30*
COc1cccc2cc(C(C)N(CCCN3CCOCC3)C(=S)Nc3c(C)cccc3C)oc12 (stereo unspecified) | -1% | 3% | ? | -4% | -22 | -12
Nc1ccc(C23CC4CC(CC(O)(C4)C2)C3)cc1 | -1% | -4% | -3% | 0% | -50* | 0
CC1CCN(S(=O)(=O)c2ccc3c(c2)N(CC(=O)NCCN(C)C)C(=O)CS3)CC1 | . | . | . | . | . | 1
CCc1c(C)sc(NC(=O)c2cc3nc(-c4ccc(OC)cc4)cc(C(F)(F)F)n3n2)c1C(=O)OC | . | . | . | . | . | -15
Cc1ccc(C)c(OCCn2cc(/C=C(\C#N)C(=O)NCc3cccs3)c3ccccc32)c1 | 0% | -5% | -10% | ? | -13 | -7
Nc1[nH]c(=S)[nH]c(=O)c1-c1ccccc1 | -5% | -5% | 0% | -1% | -56* | -2
COc1ccc(OC)c(NC(=O)COCc2cc(-c3ccco3)on2)c1 | . | . | . | . | . | -11
CC(=O)NC(NC(=S)Nc1ccc(N=Nc2ccccc2C)cc1C)C(Cl)(Cl)Cl (stereo unspecified) | 0% | -7% | 52% | -1% | -81* | -1
Cc1noc(C)c1C(=O)OCC(=O)NCCc1ccccc1 | 0% | -6% | -16% | -2% | 14 | 4
Cc1ccc(C)c(NC(=O)CCC(=O)N/N=C/c2cc([N+](=O)[O-])ccc2O)c1 | 2% | -3% | 16% | 3% | ? | -6
COc1cc(/C=C/CN2CCC(Oc3ccc(C(=O)N4CCCC4)cc3)CC2)ccc1O | 0% | -3% | -3% | 0% | -7 | -11
CC1=C/C(=C(\c2cc(C)c(O)c(Br)c2)c2ccccc2S(=O)(=O)O)C=C(Br)C1=O | ? | -13% | 1% | ? | -52* | -22
SMILES | MmCpn inh | TSG101-PTAP inh | Rango dissoc inh | Rango-impB inh | DRD3 antagonist | D3 ag
CCOC(=O)[C@]12CCC=C1N(Cc1ccc3c(c1)OCO3)C(=O)[C@H](CC(=O)NCCCCc1ccccc1)C2 | . | . | . | . | -1 | -10
CC(C)C(=O)N(c1ccc2oc(=O)sc2c1)S(=O)(=O)c1cccs1 | -1% | -2% | 0% | -2% | 0 | -18
CCc1ccc(NC(=O)N(Cc2cn(CC)c3ccccc23)C2CCCCC2)cc1 | . | . | . | . | . | -11
CCC(CC)C1C(C#N)=C(N)SC(N)=C1C#N | -1% | -10% | -18% | -2% | -60* | 0
CCOc1ccc(CCNC(=O)c2cn(-c3ccc(OC)cc3)c(=O)c3ccccc23)cc1OCC | . | . | . | . | . | -19
O=[N+]([O-])c1ccc(O)c(C=Nc2ccc3c(c2)OCO3)c1 | -5% | 7% | -20% | -2% | -68* | -12
CC(=O)OC1CCC2(C)C(CCC3C4CC=C(C(C)=O)C4(C)OC(=O)CC32)C1 (stereo unspecified) | . | . | . | . | -94* | -14
CCOC(=O)N1CCN(C(=O)COC(=O)CSc2ccc([N+](=O)[O-])cc2)CC1 | 3% | -1% | 2% | 0% | -52* | 2
CCOC(=O)C1CCN(CCCSc2ccc(C)cc2)CC1 | . | -1% | 3% | 3% | -87* | -21
COc1cccc(Nc2nc3ccccc3nc2NS(=O)(=O)c2cccs2)c1 | -5% | -5% | -11% | -1% | -23 | -6
CN(C)CCC(c1ccc(Br)cc1)c1ccccn1 (stereo unspecified) | -2% | 1% | 2% | -1% | 5 | -49
COc1ccc(Br)cc1S(=O)(=O)NCCCN1CCOCC1 | -2% | -3% | 0% | 1% | -90* | -13
CCCCC1=CC2=C(c3ccco3)C(=O)C(C)(OC(=O)c3ccc(OC)cc3)C(=O)C2=CN1C1CCCCC1 (stereo unspecified) | -2% | . | ? | ? | -91* | -39
COc1ccc(-c2cc3c(=O)n(CC(=O)NCc4ccc(Cl)cc4)ncn3n2)cc1 | 0% | -1% | -5% | 2% | 11 | 5
COc1ccc(C(=O)CC(=O)C(=O)Nc2ccc(C)cc2Cl)cc1 | -1% | 0% | -10% | 1% | -64* | 8
CCOc1ccc2ccccc2c1/C=N/NC(=O)CNC(=O)C(c1ccccc1)c1ccccc1 | 2% | -1% | -9% | 0% | -29 | -4
COc1ccc(C(=O)NC(=S)Nc2ccc(Cl)c(C(=O)O)c2)cc1 | 0% | -2% | 0% | 0% | -17 | -6
O=C(/C=C/c1ccco1)OCC1CCCN2CCCCC12 (stereo unspecified) | 1% | 0% | 26% | -1% | -8 | 0

From PubChem BioAssay
